Experiment [1] deals with Human papillomavirus type 1a protein E7 (residues 44-93). The experiment is described as follows: small molecules binding HPV E7 44-93 – biochemical, small-molecule microarray, residues 44-93, 635 nm fluorescence, primary screen (AID 1108).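 Also: E7 fragment applied at 1 µg/mL in TBST for 1 h at 4 C; score combines spot fluorescence with its signal to noise ratio.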 As to conditions: fluorescence 635 nm, higher = more signal.
Experiment [2] in a line: hepatitis C replication reporter changes, two-sided – Huh7 cells, luciferase reporter, HCV replication inhibitor project, primary screen (AID 1109).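 Also: huh7 hepatoma cells harbouring a luciferase neomycin HCV replicon reporter; luciferase luminescence as measure of HCV replicon replication; test concentration not given here.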 To be noted: Huh7 HCV replicon luciferase reporter, 48 h; higher = more signal. Background: A reporter such as luciferase makes a cellular process visible.
In experiment [3] the target is Left-right determination factor 2 (Homo sapiens) (UniProt O00292). As to the kind of experiment: small molecules binding LEFTY2 protein – biochemical, small-molecule microarray, 635 nm fluorescence scan, primary screen (AID 1110). As to conditions: higher = more signal.
Left-right determination factor 2 (Homo sapiens), sequence (O00292 whole entry, looked up): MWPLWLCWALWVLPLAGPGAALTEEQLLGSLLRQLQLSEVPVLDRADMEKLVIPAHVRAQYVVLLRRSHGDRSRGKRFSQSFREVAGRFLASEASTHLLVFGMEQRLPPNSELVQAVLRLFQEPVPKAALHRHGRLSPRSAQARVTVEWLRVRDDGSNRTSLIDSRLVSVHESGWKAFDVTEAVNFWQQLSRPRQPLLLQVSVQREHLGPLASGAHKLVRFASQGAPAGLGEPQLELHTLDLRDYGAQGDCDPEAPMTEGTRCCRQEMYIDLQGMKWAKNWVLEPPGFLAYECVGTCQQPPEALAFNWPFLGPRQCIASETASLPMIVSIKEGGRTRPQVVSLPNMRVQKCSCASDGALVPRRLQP
The target of experiment [4] is Calmodulin-1 (Homo sapiens) (UniProt P0DP23). The experiment is described as follows: small molecules binding calmodulin-1 with EGTA – biochemical, small-molecule microarray, Cy5-labelled CALM1, profiling panel (AID 1111).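 Also: labelled calmodulin applied in Tris saline Tween buffer holding calcium plus EGTA and DTT.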 As to conditions: Cy5-CALM1 binding fluorescence, higher = more signal.
The target is the same in experiment [5]. As to the kind of experiment: small molecules binding Ca-loaded calmodulin-1 – biochemical, small-molecule microarray, Cy5-labelled CALM1, plus calcium, artefact control for SMM control-protein annotation, profiling panel (AID 1112).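 Also: score merges spot fluorescence with signal to noise from triplicate slides.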 As to conditions: Cy5-CALM1 binding fluorescence, higher = more signal.
Experiment [6] can be described thus: probe aWnt5a binding to arrayed compounds – biochemical, biotinylated probe, 635/667 nm fluorescence, primary screen (AID 1113).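 Also: score merges 667 nm fluorescence intensity with signal-to-noise per printed feature.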 To be noted: small-molecule microarray, higher = more signal.
Experiment [7] can be described thus: probe aShh binding to arrayed compounds – biochemical, biotinylated probe, 635/667 nm fluorescence, primary screen (AID 1114).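 Also: probe is biotin-labelled aShh protein from a stem cell growth factor screen; measures binding of labelled protein to compounds printed on the slide; score merges feature fluorescence at 667 nm with signal-to-noise.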 As to conditions: small-molecule microarray, higher = more signal.
A short description of experiment [8]: probe aNog binding to arrayed compounds – biochemical, biotinylated probe, 635/667 nm fluorescence, primary screen (AID 1115).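 Also: probe is biotinylated aNog protein used at 0.15 µg/mL for 1 h at 4 C; z-score combines 667 nm fluorescence of each spot with its signal to noise.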 As to conditions: small-molecule microarray, higher = more signal.
In experiment [9] the target is Torsin-1A-interacting protein 1 (Homo sapiens) (UniProt Q5JTV8). The experiment is described as follows: compound microarray binding of lysate hLAP1 – cell lysate, small-molecule microarray, COS7 lysate, 635/667 nm fluorescence, primary screen (AID 1116). To be noted: 635 nm fluorescence, higher = more signal.
Torsin-1A-interacting protein 1 (Homo sapiens), sequence (Q5JTV8 whole entry, looked up): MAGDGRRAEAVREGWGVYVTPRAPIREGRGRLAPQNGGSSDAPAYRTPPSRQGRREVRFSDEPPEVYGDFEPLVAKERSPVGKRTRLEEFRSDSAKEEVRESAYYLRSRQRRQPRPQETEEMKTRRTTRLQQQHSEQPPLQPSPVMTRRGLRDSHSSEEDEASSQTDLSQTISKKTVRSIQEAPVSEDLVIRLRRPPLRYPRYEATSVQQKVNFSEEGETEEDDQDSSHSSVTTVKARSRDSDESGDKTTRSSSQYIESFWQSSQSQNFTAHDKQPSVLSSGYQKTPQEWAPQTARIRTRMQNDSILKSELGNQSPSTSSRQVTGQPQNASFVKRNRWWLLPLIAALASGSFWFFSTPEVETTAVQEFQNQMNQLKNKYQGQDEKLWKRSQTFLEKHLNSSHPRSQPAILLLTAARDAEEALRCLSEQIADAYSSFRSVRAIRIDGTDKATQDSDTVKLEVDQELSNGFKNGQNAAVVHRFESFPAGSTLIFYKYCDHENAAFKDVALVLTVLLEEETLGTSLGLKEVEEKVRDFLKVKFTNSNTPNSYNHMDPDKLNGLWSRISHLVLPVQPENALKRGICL
Experiment [10] concerns the target Alpha-bungarotoxin (Bungarus multicinctus) (UniProt P60615). As to the kind of experiment: compounds binding labelled alpha-BTX control protein – biochemical, small-molecule microarray, Alexa647 label, 635/667 nm fluorescence, artefact control for SMM control protein annotation, profiling panel (AID 1117). To be noted: alpha-BTX-A647 binding fluorescence, higher = more signal.

Experiment [11] addresses Albumin (Bos taurus) (UniProt P02769). As to the kind of experiment: compounds binding labelled BSA control protein – biochemical, small-molecule microarray, Alexa647 label, 635/667 nm fluorescence, artefact control for SMM control protein annotation, profiling panel (AID 1118).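 Also: score merges 667 nm emission intensity and signal-to-noise per printed compound spot.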 To be noted: BSA-A647 binding, fluorescence 635 nm, higher = more signal.
Experiment [12] in a line: probe aXIP binding to arrayed compounds – biochemical, NeuroSMM set, 635/667 nm fluorescence, primary screen (AID 1119).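 Also: probe is the protein aXip251-270 applied at 1 µg/mL to compound-printed slides; binding of probe to printed compounds measured as 667 nm fluorescence plus signal to noise.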 To be noted: small-molecule microarray, higher = more signal, called active from +8 up or from −8 down.
A short description of experiment [13]: probe aNOTCH3 binding on compound microarray – biochemical, small-molecule microarray, 635/667 nm fluorescence, primary screen (AID 1120).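 Also: probe is a biotin-tagged antibody raised against NOTCH3 rather than NOTCH3 protein; score merges spot fluorescence near 667 nm with spot signal to noise.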 To be noted: higher = more signal.
Experiment [14] is described as follows: probe aNOTCH2 binding on compound microarray – biochemical, small-molecule microarray, 635/667 nm fluorescence, primary screen (AID 1121).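 Also: score merges feature fluorescence read at 667 nm with its signal to noise.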 To be noted: higher = more signal.
The target in experiment [15] is Carbonic anhydrase 2 (Homo sapiens) (UniProt P00918). The experiment is described as follows: compounds binding carbonic anhydrase 2 – biochemical, small-molecule microarray, Alexa647-labelled CAII, profiling panel (AID 1122). As to conditions: CAII-A647 binding fluorescence, higher = more signal.
Experiment [16] is described as follows: COS7 lysate on small-molecule microarray, probe aHis, 635 nm (AID 1123).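 Also: z-score combines 667nm fluorescence intensity with signal-to-noise per printed compound spot.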 As to conditions: COS7 cell lysate, fluorescence, higher = more signal.
Experiment [17] is described as follows: probe aLAP1 signal on lysate-treated microarray – cell lysate, small-molecule microarray, COS7 lysate, primary screen (AID 1124).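 Also: lysate comes from COS7 cells expressing LAP1 and is applied at 0.3 µg/mL; score merges spot fluorescence near 667 nm with signal-to-noise over triplicate slides.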 As to conditions: probe aLAP1, fluorescence, higher = more signal.
Experiment [18] deals with Sam68 (KHDRBS1). As to the kind of experiment: compounds binding KHDRBS1 protein – biochemical, small-molecule microarray, 635 nm fluorescence, primary screen (AID 1125).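 Also: score merges 667 nm channel intensity with signal to noise over triplicate slides.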 As to conditions: higher = more signal.
Experiment [19] has as its system Chordin-like protein 2 (CHRDL2). As to the kind of experiment: compounds binding chordin-like 2 – biochemical, small-molecule microarray, 635 nm fluorescence, primary screen (AID 1126).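 Also: printed compound slides probed with Chrdl2 protein at 4 µg/mL for 1 h at 4 C; score merges 667 nm emission intensity with signal to noise over three replicate slides.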 As to conditions: fluorescence 635 nm, higher = more signal.
Experiment [20] concerns the target Concanavalin-A (Canavalia ensiformis) (UniProt P02866). The experiment is described as follows: compounds binding concanavalin A lectin – biochemical, small-molecule microarray, Alexa647 label, 635 nm, artefact control for SMM control protein annotation, primary screen (AID 1127).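 Also: z combines 667 nm emission intensity with signal-to-noise across three replicate slides.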 As to conditions: ConA-A647 binding fluorescence, higher = more signal.

Among the data in PubChem BioAssay are composite z-score, z-score and composite Z-score values, retold here.

Calls of active or inactive are those of the source.

Albumin (Bos taurus), sequence (P02769 whole entry, looked up): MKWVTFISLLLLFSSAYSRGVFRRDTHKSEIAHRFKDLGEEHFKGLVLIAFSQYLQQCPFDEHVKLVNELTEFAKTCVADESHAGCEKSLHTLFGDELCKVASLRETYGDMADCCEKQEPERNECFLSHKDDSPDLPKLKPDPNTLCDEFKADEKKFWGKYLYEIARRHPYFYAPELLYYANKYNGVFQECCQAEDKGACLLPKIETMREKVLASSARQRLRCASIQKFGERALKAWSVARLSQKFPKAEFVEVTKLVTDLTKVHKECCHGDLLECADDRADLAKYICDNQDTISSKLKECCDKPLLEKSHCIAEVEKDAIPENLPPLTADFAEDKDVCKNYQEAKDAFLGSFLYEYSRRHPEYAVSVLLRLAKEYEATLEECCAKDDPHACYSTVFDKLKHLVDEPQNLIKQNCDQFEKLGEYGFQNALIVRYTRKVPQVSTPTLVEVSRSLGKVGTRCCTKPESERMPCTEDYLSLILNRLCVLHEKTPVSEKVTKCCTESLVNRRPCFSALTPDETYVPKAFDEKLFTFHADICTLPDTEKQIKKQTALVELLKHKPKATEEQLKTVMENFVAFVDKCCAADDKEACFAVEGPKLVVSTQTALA
Concanavalin-A (Canavalia ensiformis), sequence (P02866 whole entry, looked up): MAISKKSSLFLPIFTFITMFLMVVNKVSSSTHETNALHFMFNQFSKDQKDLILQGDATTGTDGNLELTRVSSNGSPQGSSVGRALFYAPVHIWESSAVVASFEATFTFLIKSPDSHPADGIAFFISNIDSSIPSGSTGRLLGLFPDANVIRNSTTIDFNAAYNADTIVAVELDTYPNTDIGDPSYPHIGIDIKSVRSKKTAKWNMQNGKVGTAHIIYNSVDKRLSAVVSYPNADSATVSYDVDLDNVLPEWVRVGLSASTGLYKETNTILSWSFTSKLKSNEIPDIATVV
Alpha-bungarotoxin (Bungarus multicinctus), sequence (P60615 whole entry, looked up): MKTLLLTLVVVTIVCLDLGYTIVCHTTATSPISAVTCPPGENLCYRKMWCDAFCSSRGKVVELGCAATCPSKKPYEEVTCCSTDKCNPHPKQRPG

Take `[N-]=[N+]=NCc1ccccc1[C@@H]1OC(c2ccc(OCCCO)cc2)=N[C@]1(Cc1ccccc1)C(=O)NCc1ccccc1`: the composite z-score in experiment [1] was 1.28; in experiment [3], 0.0086; in experiment [4] it was 1.87; in [5], 0.237; in experiment [6], 0.0495; in experiment [7], 0.0181. Further, the composite z-score is -0.489 in [8]; 1.12 in [9]; 0.688 in experiment [10]; 0.937 in [11]; 0.0774 in [13]; -0.0349 in [14]. The composite z-score is 0.782 in experiment [15]; 2.99 in [16]; 0.388 in [17]; 0.826 in experiment [18]; -0.691 in experiment [19]; 1.08 in experiment [20]. In experiment [2], the z-score is -2.34. In addition, the composite Z-score in experiment [12] is -0.04 (inactive).
On to `C=CCC(OC(C)=O)[C@@H]1[C@@H](N(Cc2cc3ccccc3o2)C(=O)c2ccc(-c3ccccc3)cc2)c2cc(OCCCO)ccc2N1C(=O)c1ccc2ccccc2n1` (stereo not given in full), for which the composite z-score in [1] was 0.061; in [3], 0.163; in experiment [4] it was -0.12; in experiment [5] it was 0.898; in [6], 0.107; in experiment [7] it was -0.124. Moreover, the composite z-score in experiment [8] is -0.961; in [9] it was 0.554; in experiment [10] it was 0.113; in [11], 0.593; in experiment [13] it was -0.0362; in experiment [14], -0.0901. Also, the composite z-score in experiment [15] was 0.0088; in experiment [16] it was 0.23; in experiment [17] it was 0.269; in experiment [18] it was -0.626; in [19], 0.163; in [20] it was -1.34. For the same molecule, in experiment [2], the z-score stood at 0.104. In [12], the composite Z-score is 0.176 (inactive).
Turning to `C#CCN=C(N)N`, the composite z-score in [1] was 0.69; in [3] it was 1.11; in experiment [4] it was -0.617; in [5] it was -0.736; in [6], -0.131; in [7] it was -0.0813. Also, the composite z-score was -0.226 in experiment [8]; 0.622 in experiment [9]; 0.0757 in experiment [10]; -0.0077 in experiment [11]; 0.0276 in [13]; -0.0403 in [14]. In addition, the composite z-score in [15] is 0.41; in experiment [16] it was 0.121; in experiment [17] it was 0.118; in [18] it was 0.754; in experiment [19], 0.437; in experiment [20], 0.604. The molecule also registered a z-score in [2] of -0.613. Besides, the composite Z-score in [12] is 0.322 (inactive).
As to `C[C@H]1C2[C@H](Cc3ccccc3)NC(=O)[C@]23C(=O)NCC(=O)N2CCC[C@H]2C(=O)NC/C=C\C/C=C/C3[C@@H]2O[C@]12C` (stereo not given in full), the composite z-score was -0.8 in [1]; 0.245 in experiment [3]; -0.549 in experiment [4]; -0.698 in [5]; -0.0417 in experiment [6]; -0.2 in experiment [7]. The composite z-score in [8] is -0.28; in [9], -0.177; in experiment [10], -0.246; in [11], -0.674; in experiment [13] it was 0.155; in [14], -0.176. For the same molecule, the composite z-score in experiment [15] is 0.718; in experiment [16], -0.981; in experiment [17], -0.632; in experiment [18], -0.158; in experiment [19], 0.486; in experiment [20], -0.351. The same molecule gave a z-score in experiment [2] of 0.288. In experiment [12], the composite Z-score is -0.403 (inactive).
Regarding `C=CCC(OC(C)=O)[C@@H]1[C@@H](N(Cc2ccc(-c3ccccc3)cc2)C(=O)c2cccc3ccccc23)c2cc(OCCCO)ccc2N1C(=O)c1ccc2ccccc2c1` (stereo not given in full), the composite z-score was 0.403 in experiment [1]; -0.0981 in [3]; 0.187 in experiment [4]; 0.188 in [5]; -0.0685 in [6]; -0.399 in experiment [7]. The composite z-score in experiment [8] is -0.258; in experiment [9], -0.0482; in experiment [10] it was 0.971; in experiment [11] it was 0.002; in [13] it was -0.0377; in [14], -0.0368. In addition, the composite z-score is 0.0991 in [15]; 0.116 in experiment [16]; 0.0105 in experiment [17]; 0.263 in [18]; -0.52 in experiment [19]; -0.31 in [20]. This molecule also registered a z-score in experiment [2] of -0.464. In experiment [12], the composite Z-score is -0.124 (inactive).
